Data published in the supplement of paper PMC10849652.
Of roughly 7,900 targets only a part is listed; those with a hit were picked by preference. About 0.6% of all pairs of compound and target were hits. Unmarked numbers belong to inactive results.

Tests used:
Experiment in all cases: log2 fold change, soluble protein after heating vs DMSO (PISA); higher = thermal stabilisation; K562 cells, 10 uM, 30 min; active = over 0.2 and 3.5 SD of the protein, either way, in both replicates (recomputed)
[1] = compound: NC(=O)Nc1cc(-c2cccc(F)c2)sc1C(=O)N[C@H]1CCCNC1
How it was run: (§1)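 K562 cells (2×10^6 cells/mL) were treated with 10 μM compound for 30 min, and aliquots were heated for 3 min over 48°C-58°C. Pooled aliquots were extracted in PBS with 0.5% NP-40 at 4°C, and the supernatant after 21,000xg for 90 min was measured by TMTpro 16plex LC-MS/MS with channel sums equalised. Reported thermal stability, relative to control samples and from duplicates, is a log2 fold change.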

[2] = compound: NC(=O)c1cnc(N[C@@H]2CCCC[C@@H]2N)nc1Nc1cccc(-n2nccn2)c1
How it was run: as §1

[3] = compound: NC1(c2ccc(-c3nc4ccn5c(=O)[nH]nc5c4cc3-c3ccccc3)cc2)CCC1
How it was run: as §1

[4] = compound: NCC(=O)Nc1ccc(-n2nc(C(F)(F)F)cc2-c2ccc3c(ccc4ccccc43)c2)cc1
How it was run: as §1

entinostat = compound: Nc1ccccc1NC(=O)c1ccc(CNC(=O)OCc2cccnc2)cc1 [entinostat]
How it was run: as §1

vorinostat = compound: O=C(CCCCCCC(=O)Nc1ccccc1)NO [vorinostat]
How it was run: as §1

citarinostat = compound: O=C(CCCCCCNC(=O)c1cnc(N(c2ccccc2)c2ccccc2Cl)nc1)NO [citarinostat]
How it was run: as §1

silmitasertib = compound: O=C(O)c1ccc2c(c1)nc(Nc1cccc(Cl)c1)c1ccncc12 [silmitasertib]
How it was run: as §1

[5] = compound: O=C1NC(=O)C(c2cnc3ccccn23)=C1c1cn2c3c(cc(F)cc13)CN(C(=O)N1CCCCC1)CC2
How it was run: as §1

[6] = compound: c1cc(OCCN2CCCCC2)cc(-c2n[nH]c3ccc(-c4nnc[nH]4)cc23)c1
How it was run: as §1

entospletinib = compound: c1cn2cc(-c3ccc4cn[nH]c4c3)nc(Nc3ccc(N4CCOCC4)cc3)c2n1 [entospletinib]
How it was run: as §1

Chain of UniProt Q9BVC4 (Q9BVC4 whole entry, looked up): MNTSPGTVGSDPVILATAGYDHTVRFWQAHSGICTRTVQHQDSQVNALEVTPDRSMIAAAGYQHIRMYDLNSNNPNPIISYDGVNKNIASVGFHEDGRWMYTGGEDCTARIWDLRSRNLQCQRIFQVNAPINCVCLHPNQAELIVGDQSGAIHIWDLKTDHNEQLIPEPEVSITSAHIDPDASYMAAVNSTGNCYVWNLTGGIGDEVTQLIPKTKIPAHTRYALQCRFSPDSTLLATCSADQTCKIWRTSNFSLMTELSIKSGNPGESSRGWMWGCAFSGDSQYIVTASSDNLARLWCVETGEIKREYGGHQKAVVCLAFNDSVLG
Chain of UniProt Q4G0T1 (Q4G0T1 whole entry, looked up): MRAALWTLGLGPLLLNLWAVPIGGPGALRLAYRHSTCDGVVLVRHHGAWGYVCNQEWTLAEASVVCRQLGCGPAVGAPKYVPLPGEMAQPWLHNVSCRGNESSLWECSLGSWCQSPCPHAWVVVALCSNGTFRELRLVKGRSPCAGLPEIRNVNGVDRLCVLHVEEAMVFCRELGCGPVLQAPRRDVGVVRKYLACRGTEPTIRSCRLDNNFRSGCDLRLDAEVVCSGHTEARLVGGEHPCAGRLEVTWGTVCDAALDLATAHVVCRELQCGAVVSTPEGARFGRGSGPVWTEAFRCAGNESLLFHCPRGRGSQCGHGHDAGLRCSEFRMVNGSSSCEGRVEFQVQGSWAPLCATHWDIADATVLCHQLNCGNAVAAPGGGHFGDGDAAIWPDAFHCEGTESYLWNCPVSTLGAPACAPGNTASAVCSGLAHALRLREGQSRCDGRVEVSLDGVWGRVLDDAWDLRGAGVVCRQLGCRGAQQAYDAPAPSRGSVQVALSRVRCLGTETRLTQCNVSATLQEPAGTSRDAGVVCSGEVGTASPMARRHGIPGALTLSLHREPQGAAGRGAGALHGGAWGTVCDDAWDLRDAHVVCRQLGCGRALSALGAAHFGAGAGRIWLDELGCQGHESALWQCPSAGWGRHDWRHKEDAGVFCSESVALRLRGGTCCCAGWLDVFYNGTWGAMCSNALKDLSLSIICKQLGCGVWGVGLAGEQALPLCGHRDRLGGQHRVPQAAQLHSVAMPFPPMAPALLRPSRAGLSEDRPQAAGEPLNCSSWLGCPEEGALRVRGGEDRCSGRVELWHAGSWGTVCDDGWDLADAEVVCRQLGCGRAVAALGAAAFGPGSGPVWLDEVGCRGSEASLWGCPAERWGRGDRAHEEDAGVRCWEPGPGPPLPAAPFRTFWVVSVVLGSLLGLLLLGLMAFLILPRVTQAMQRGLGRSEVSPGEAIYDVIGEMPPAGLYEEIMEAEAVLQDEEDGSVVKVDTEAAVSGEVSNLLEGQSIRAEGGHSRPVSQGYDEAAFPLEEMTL
Chain of UniProt Q9H6N6 (Q9H6N6 whole entry, looked up): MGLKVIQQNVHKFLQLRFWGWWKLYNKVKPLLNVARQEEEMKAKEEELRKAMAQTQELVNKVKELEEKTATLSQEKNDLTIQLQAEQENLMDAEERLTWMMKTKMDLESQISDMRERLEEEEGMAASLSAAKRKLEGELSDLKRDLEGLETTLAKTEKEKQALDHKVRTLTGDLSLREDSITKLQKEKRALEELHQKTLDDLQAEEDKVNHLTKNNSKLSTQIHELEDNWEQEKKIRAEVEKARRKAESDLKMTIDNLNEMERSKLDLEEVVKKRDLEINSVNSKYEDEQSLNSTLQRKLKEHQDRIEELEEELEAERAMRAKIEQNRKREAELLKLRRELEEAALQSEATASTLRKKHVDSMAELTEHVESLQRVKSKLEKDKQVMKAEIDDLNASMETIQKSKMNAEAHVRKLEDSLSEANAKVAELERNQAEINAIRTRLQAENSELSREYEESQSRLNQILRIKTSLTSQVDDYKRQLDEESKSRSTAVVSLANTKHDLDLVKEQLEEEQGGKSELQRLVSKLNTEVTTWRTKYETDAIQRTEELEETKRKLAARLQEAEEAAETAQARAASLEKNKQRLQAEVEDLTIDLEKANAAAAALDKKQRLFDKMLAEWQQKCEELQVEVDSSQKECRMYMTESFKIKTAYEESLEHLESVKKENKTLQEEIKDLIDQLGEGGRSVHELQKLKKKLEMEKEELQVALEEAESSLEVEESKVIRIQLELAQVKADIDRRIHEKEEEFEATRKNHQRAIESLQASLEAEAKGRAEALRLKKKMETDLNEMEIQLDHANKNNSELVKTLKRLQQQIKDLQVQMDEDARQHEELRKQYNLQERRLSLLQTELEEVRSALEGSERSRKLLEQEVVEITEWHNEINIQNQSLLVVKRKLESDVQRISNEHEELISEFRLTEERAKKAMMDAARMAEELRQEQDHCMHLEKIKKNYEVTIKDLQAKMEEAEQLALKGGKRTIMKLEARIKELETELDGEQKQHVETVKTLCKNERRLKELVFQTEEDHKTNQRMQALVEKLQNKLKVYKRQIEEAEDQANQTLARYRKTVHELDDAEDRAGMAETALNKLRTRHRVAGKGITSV
Chain of UniProt Q9Y6R0 (Q9Y6R0 whole entry, looked up): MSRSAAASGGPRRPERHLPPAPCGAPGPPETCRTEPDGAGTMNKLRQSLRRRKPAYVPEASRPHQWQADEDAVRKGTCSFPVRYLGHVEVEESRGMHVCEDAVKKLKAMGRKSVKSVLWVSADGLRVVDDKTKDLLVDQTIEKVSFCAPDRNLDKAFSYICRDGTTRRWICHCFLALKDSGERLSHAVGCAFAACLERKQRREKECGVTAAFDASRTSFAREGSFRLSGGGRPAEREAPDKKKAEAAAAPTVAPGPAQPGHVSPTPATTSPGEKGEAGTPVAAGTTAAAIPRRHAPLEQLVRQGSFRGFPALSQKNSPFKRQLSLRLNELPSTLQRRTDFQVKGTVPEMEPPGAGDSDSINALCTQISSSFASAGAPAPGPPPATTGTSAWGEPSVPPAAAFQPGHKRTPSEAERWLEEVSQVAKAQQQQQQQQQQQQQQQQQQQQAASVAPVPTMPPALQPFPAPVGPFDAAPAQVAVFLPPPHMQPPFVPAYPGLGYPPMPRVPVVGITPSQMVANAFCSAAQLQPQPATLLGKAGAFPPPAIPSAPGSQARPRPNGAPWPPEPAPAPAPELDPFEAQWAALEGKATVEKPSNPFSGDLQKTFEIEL
Chain of UniProt O43913 (O43913 whole entry, looked up): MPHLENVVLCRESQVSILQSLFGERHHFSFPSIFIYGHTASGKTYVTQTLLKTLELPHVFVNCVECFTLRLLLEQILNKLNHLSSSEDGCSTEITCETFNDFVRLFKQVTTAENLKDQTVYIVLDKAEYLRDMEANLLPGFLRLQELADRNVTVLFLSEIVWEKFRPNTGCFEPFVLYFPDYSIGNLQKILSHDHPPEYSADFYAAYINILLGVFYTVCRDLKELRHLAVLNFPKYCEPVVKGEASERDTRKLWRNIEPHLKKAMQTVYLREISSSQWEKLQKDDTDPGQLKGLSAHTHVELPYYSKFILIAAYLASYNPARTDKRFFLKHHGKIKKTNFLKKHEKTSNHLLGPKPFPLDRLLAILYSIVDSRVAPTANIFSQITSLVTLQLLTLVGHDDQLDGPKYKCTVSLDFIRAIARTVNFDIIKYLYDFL
Chain of UniProt Q9UK23 (Q9UK23 whole entry, looked up): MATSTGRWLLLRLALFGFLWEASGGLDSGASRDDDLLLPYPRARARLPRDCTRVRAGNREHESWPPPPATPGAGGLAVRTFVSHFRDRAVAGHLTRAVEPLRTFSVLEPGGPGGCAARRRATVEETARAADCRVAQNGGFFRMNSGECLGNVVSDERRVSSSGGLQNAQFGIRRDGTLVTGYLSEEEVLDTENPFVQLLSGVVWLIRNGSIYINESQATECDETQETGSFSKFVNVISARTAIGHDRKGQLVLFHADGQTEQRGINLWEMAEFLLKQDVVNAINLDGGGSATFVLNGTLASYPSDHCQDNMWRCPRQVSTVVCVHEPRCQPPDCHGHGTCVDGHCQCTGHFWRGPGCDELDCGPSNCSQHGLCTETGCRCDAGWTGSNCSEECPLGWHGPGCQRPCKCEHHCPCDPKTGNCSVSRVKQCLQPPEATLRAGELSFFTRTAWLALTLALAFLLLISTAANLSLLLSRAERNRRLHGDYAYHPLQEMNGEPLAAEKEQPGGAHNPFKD
Chain of UniProt P84157 (P84157 whole entry, looked up): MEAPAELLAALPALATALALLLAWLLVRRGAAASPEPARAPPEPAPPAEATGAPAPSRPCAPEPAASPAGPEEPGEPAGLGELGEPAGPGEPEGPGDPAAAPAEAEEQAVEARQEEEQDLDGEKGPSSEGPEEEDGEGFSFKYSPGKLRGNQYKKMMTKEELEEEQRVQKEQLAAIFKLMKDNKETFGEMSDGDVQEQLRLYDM
Chain of UniProt P19338 (P19338 whole entry, looked up): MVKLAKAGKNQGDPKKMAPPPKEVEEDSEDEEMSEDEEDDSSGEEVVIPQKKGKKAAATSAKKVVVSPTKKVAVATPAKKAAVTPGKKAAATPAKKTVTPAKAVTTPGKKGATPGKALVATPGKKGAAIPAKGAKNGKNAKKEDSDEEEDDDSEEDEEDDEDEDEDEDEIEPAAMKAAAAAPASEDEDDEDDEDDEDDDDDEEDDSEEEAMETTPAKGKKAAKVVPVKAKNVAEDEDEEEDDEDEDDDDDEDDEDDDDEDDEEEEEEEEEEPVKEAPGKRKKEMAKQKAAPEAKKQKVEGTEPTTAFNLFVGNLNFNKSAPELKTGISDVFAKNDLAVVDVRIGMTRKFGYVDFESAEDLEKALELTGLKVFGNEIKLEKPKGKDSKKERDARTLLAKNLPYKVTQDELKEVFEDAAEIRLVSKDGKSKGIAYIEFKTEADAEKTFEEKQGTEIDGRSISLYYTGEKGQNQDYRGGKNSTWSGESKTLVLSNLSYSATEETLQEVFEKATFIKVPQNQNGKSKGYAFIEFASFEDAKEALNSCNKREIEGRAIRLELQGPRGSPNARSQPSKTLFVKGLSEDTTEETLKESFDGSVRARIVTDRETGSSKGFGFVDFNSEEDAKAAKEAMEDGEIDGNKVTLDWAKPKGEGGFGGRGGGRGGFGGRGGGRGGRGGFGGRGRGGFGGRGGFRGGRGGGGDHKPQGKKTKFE

Target	log2 fold change [1]	log2 fold change [2]	log2 fold change [3]	log2 fold change [4]	log2 fold change (entinostat)	log2 fold change (vorinostat)	log2 fold change (citarinostat)	log2 fold change (silmitasertib)	log2 fold change [5]	log2 fold change [6]	log2 fold change (entospletinib)
MSL1 (UniProt Q68DK7)	-0.032	-0.085	-0.024	-0.036	0.016	0.104	0.047	-0.152	-0.153	0.017	-0.078
NGLY1 (UniProt Q96IV0)	-0.073	0.059	-0.151	-0.109	0.025	0.008	0.079	0.079	0.059	-0.059	0.081
NCKAP1 isoform 2 (UniProt Q9Y2A7)	0.066	-0.009	-0.12	-0.025	0.024	0.063	0.015	-0.029	-0.055	0.046	-0.041
NCL (UniProt P19338)	0.015	0.024	0.331	0.156	-0.093	-0.018	-0.105	0.2	0.147	-0.171	0.102
NSDHL (UniProt Q15738)	-0.14	-0.061	0.11	-0.033	-0.018	-0.04	0.023	-0.023	-0.027	0.02	-0.05
NMD3 (UniProt Q96D46)	-0.159	-0.034	-0.098	-0.037	-0.001	0	0.085	-0.048	-0.071	-0.047	-0.001
MXRA7 (UniProt P84157)	-0.097	0.037	0.037	-0.302 (active)	0.008	0.003	-0.006	0.028	-0.013	0.061	-0.008
OAT (UniProt P04181)	-0.051	-0.076	-0.235	-0.058	0.029	0.129	0.131	-0.036	-0.031	0.006	-0.012
NCAPG (UniProt Q9BPX3)	-0.062	-0.036	-0.118	-0.06	0.073	0.101	0.067	0.1	0.005	-0.016	0
NOB1 (UniProt Q9ULX3)	-0.032	0.002	-0.041	-0.021	0.047	0.093	-0.003	-0.096	0.062	0.038	-0.013
NBN (UniProt O60934)	-0.021	-0.037	-0.078	-0.067	0.127	0.091	0.009	-0.055	-0.104	0	0.009
NTMT1 (UniProt Q9BV86)	-0.035	0.027	0.077	-0.002	0.024	-0.089	-0.069	-0.028	-0.029	–	0.118
MLST8 (UniProt Q9BVC4)	0.064	-0.201	-0.182	-0.082	0.127	–	0.043	0.105	-0.03	-0.025	-0.06
NA isoform 3 (UniProt Q4G0T1)	-0.114	-0.207	0.015	-0.02	0.01	–	–	0.037	–	–	–
NCK1 (UniProt P16333)	-0.118	-0.247	-0.056	-0.112	0.085	–	–	0.077	-0.194	–	–
NUMBL (UniProt Q9Y6R0)	-0.101	0.016	-0.154	0.002	0.01	0.078	–	-0.037	0.016	–	–
MYH16 (UniProt Q9H6N6)	0.467	0.051	-0.057	0.051	0.289	0.291	–	-0.044	–	–	–
NME1 isoform 2 (UniProt P15531)	0.012	-0.017	-0.003	-0.003	-0.064	0.103	-0.089	-0.138	-0.089	-0.253	0.031
NAGPA (UniProt Q9UK23)	0.051	-0.045	0.03	–	0.04	-0.122	0.074	-0.237	0.043	-0.023	-0.109
PAFAH2 (UniProt Q99487)	0.079	-0.194	–	0.04	0.075	–	–	–	–	–	–
MRPS24 (UniProt Q96EL2)	-0.015	-0.016	-0.021	-0.086	0.001	0.04	-0.053	-0.096	-0.074	-0.105	0.086
MPHOSPH8 isoform 2 (UniProt Q99549)	0.257	0.004	0.161	-0.018	-0.191	–	–	-0.083	0.189	–	–
ORC5 (UniProt O43913)	-0.322	-0.188	-0.253	-0.058	-0.101	0.139	0.039	-0.072	–	-0.004	0.012
NEU1 (UniProt Q99519)	-0.081	-0.088	-0.114	-0.057	0.003	0.159	0.087	0.04	-0.066	-0.063	-0.025
MRPS21 (UniProt P82921)	-0.009	0.137	-0.003	0.095	-0.004	–	0.07	-0.156	0.024	-0.05	-0.031
NIBAN1 (UniProt Q9BZQ8)	-0.118	-0.036	-0.169	-0.036	0.073	0.106	0.123	0.029	-0.069	-0.106	0.055
NOP56 (UniProt O00567)	0.162	0.14	0.197	0.103	-0.084	0.014	-0.058	0.096	0.09	-0.156	-0.012
MRPS12 (UniProt O15235)	0.207	-0.053	-0.005	0.221	-0.017	0.038	0.01	-0.007	0.101	-0.056	0.15
